From PubChem BioAssay (Tox21)
Results filed as inconclusive are left out. Active and inactive are the calls of the source. Unless noted, the call rests on the fitted dose curve; in most records, active means well fitted curve in the direction sought with a large enough effect in the repeat runs; inconclusive means weak or mixed curves; inactive means no such curve, though single readings can be large; an effect the other way counts as inactive or inconclusive.

Key:
[1] = qHTS assay to identify small molecule antagonists of the androgen receptor (AR) signaling pathway using the MDA cell line in the presence of 0.5 nM R1881 - cell viability counter screen (AID 1259242); further: nearly all actives have a fitted effect of over 45% in size
Summary of the method: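 Concentration-response screen of compounds for toxicity in MDA-kb2 reporter cells: 16 hr at 37C with 0.5 nM R1881, endpoint live-cell protease fluorescence measured in the reporter wells.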

[2] = biological target: Estrogen receptor (Homo sapiens) (UniProt P03372); test: qHTS assay to identify small molecule antagonists of the estrogen receptor alpha (ER-alpha) signaling pathway using the BG1 cell line in the presence of 0.1 nM 17-beta-estradiol (AID 1259244); further: nearly all actives have a fitted effect of over 50% in size
Summary of the method: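 Compounds were tested against 0.1 nM (final) 17beta-estradiol in VM7Luc4E2 cells, which express full-length ER-alpha and an ERE-luciferase reporter; luminescence was recorded following 22 h exposure.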

[3] = qHTS assay to identify small molecule HDAC inhibitors - cell viability counter screen (AID 1259365); further: series mostly up to about 92 µM; nearly all actives have a fitted effect of over 50% in size
Summary of the method: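 Measured quantity is CellTiter-Glo luminescence from wild-type HCT-116 cells after compound incubation of 2hr at 37C, 5% CO2; reagent developed 30min at room temperature.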

[4] = qHTS assay to identify small molecule agonists of the sonic hedgehog signaling (Shh) pathway - cell viability counter screen (AID 1259366); further: nearly all actives have a fitted effect of over 50% in size
Summary of the method: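 In quantitative high-throughput format, 3T3 Gli1-Luc cells were exposed to compounds for 24hr and multiplexed for viability using CellTiter-Fluor, incubated 1hr at 37C before the fluorescence read.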

[5] = qHTS assay to identify small molecule antagonists of the sonic hedgehog signaling (Shh) pathway - cell viability counter screen (AID 1259367); further: nearly all actives have a fitted effect of over 55% in size
Summary of the method: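 Tox21 library chemicals were tested on a Gli1-Luc NIH/3T3 clone (2,000 cells/well) stimulated by conditioned medium; viability was quantified as fluorescence from CellTiter-Fluor reagent added at 23 hr.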

[6] = qHTS assay to identify small molecule agonists of the sonic hedgehog signaling (Shh) pathway (AID 1259368; calls by dose curve;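 further: NIH/3T3-derived 3T3Gli1-Luc cells carrying a stable Gli1-driven firefly luciferase reporter; series mostly up to about 92 µM; nearly all actives have a fitted effect of over 15% in size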)
Summary of the method: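 Hedgehog pathway agonism scored by increased firefly luciferase luminescence in 3T3Gli1-Luc cells treated 24 hr at 37 C; detection used a 30 min room-temperature reagent incubation.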

[7] = qHTS assay to identify small molecule antagonists of the sonic hedgehog signaling (Shh) pathway (AID 1259369; calls by dose curve; further: nearly all actives have a fitted effect of over 45% in size)
Summary of the method: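 NIH/3T3 stable Gli1-Luc clone, 2,000 cells/well, 4hr settle; cpd + conditioned medium 24hr; Luc reagent 30min RT; luminescence.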

[8] = qHTS assay to identify small molecule HDAC inhibitors (AID 1259364);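 further: wild-type HCT-116 cells with endogenous class I/II HDAC activity; top concentration of the series differs between compounds; nearly all actives have a fitted effect of over 45% in size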
Summary of the method: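 Screening used wild-type human colon HCT-116 cells incubated overnight, dosed with compounds for 2 hours, and assayed with a homogeneous luminogenic HDAC I/II reagent for 30 minutes at room temperature.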

[9] = qHTS assay to identify small molecule phospholipidosis (PLD) inducers (AID 1259344; active means well fitted curve in the direction sought with a large enough effect; an effect the other way counts as inactive or inconclusive)
Summary of the method: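 Image-based: LipidTOX Red pit count/intensity per well and per cell; HepG2, 24 h compound at 37 C, PFA fixation, Hoechst counterstain.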
On the % scale 0 is the no-effect control and ±100 the full control effect.

Chain of Estrogen receptor (Homo sapiens) (P03372 whole entry, looked up): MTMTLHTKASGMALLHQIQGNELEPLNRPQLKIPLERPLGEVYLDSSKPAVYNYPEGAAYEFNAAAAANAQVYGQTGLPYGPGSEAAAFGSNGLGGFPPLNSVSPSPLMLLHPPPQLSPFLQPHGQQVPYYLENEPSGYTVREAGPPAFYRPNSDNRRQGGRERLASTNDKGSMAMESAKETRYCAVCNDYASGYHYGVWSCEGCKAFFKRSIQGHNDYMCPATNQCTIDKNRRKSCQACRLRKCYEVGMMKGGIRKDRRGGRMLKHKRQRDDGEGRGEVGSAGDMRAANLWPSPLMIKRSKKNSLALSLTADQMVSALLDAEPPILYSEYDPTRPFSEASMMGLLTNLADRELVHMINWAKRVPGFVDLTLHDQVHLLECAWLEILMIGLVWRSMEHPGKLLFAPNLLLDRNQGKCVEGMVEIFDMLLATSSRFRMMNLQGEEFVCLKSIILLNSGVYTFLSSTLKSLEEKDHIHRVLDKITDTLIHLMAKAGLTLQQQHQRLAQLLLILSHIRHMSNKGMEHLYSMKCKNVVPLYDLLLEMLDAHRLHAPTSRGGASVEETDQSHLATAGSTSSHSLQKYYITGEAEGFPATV

CC(C)CCCO
inactive: outcome [1] | outcome [2] | outcome [3] | Potency [4] | Potency [5] | outcome [6] | Potency [7]

C=COCC1CCC(COC=C)CC1 (configuration not stated)
inactive: outcome [1] | outcome [2] | Potency [8] | Potency [4] | Potency [5] | outcome [6] | Potency [7]

OCCCCCO
inactive: outcome [1] | outcome [2] | outcome [3] | Potency [4] | outcome [6] | Potency [7]

CC(C)=CCC/C(C)=C/C#N
inactive: outcome [1] | outcome [2] | outcome [3] | Potency [4] | Potency [5] | outcome [6]

C=CC(C)(CCC=C(C)C)OC(=O)CC (configuration not stated)
inactive: outcome [1] | outcome [2] | Potency [8] | Potency [4] | Potency [5] | outcome [6] | Potency [7]

Nc1ccncc1N
inactive: outcome [1] | outcome [9] | Potency [8] | outcome [3] | Potency [4] | Potency [5] | outcome [6] | Potency [7]

C[N+]1(CC2COC(c3ccccc3)(c3ccccc3)O2)CCCCC1 (configuration not stated)
inactive: viability change, negative = cytotoxic [1] 1.83% [at 19 µM] | outcome [9] | activity change, negative = cytotoxicity [3] 0.214% [at 19 µM] | viability change, negative = cytotoxic [4] 9.08% [at 19 µM] | viability change, negative = cytotoxic [5] 14.2% [at 19 µM] | activity change [6] 0.753% [at 18.9 µM] | activity change, negative = inhibition [7] -10.9% [at 19 µM]

C[C@H]1[C@H](NC(=O)/C(=N/OC(C)(C)C(=O)O)c2csc(N)n2)C(=O)N1S(=O)(=O)O (stereo in doubt)
inactive: outcome [1] | outcome [9] | Potency [8] | outcome [3] | Potency [4] | Potency [5] | outcome [6] | Potency [7]

CCN(C=O)CC
inactive: outcome [1] | Potency [8] | outcome [3] | Potency [4] | Potency [5] | outcome [6] | Potency [7]

OCCc1ccccn1
inactive: outcome [1] | Potency [8] | outcome [3] | Potency [4] | Potency [5] | outcome [6] | Potency [7]

c1ccc2sc(SN3CCOCC3)nc2c1
inactive: outcome [1] | outcome [9] | outcome [3] | Potency [4] | Potency [5] | outcome [6] | Potency [7]
